# Pf Dd2 inh = P. falciparum Dd2 growth inhibition | SYBR Green, 72 h; stronger effect = lower value | 2.3% of 94,000 active | activity change, % at 10 µM; in the data active means activity change below about -80%; inconclusive means no clear call, values can overlap the other calls
# C diff HTS = inhibitors of Clostridium difficile growth; Clostridium difficile clinical isolate growth, OD600, 24 h; stronger effect = lower value; growth activity, negative = inhibition, % at 16 µg/mL (by protocol); 0.25% of 86,000 active; AID 1259249;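 active means mean growth activity at or below -80% and every replicate also at or below -80%; inconclusive means mean at or below -80% but some replicate above -80%; inactive means mean growth activity above -80%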;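 further: 0% = DMSO wells and -100% = levofloxacin 16 µg/mL wells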
# T cruzi growth-1 = T. cruzi proliferation inhibition | 5.9% of 77,000 active | inhibition, % at 8.34 µM | AID 624255 | T. cruzi beta-gal in NIH3T3, GalScreen luminescence, 90 h;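 active means mean inhibition above about 93%, with at least 55% of replicates each passing it, limit read from the data, passing the limit was not always enough; inconclusive means only one of those two conditions holds; inactive means neither condition holds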
# T cruzi growth-2 = blocks T. cruzi growth in NIH3T3 host cells; shares compounds with T cruzi growth-1; T. cruzi beta-gal in NIH3T3, GalScreen luminescence, 90 h; inhibition, % at 8.35 µM; 72% of 5,600 active;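 active means mean replicate inhibition above about 95% and at least 55% of replicates individually reaching it, limit read from the data; inconclusive means only one of the two criteria is met; inactive means neither criterion is met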
# T cruzi growth-3 = blocks T. cruzi growth in NIH3T3 host cells; shares compounds with T cruzi growth-1; T. cruzi beta-gal in NIH3T3, GalScreen luminescence, 90 h; inhibition, % at 2.09 µM; 21% of 5,600 active; AID 651740;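 active means mean inhibition above about 95%, with at least 55% of replicates also reaching it, limit read from the data; inconclusive means meets just one of the two conditions; inactive means meets neither condition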;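 further: plate controls were neutral control median for no effect and positive control median for full effect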
# 3T3 cytotox = kills mouse NIH/3T3 fibroblasts; shares compounds with T cruzi growth-1; NIH/3T3 viability, CellTiter-Glo ATP luminescence, 90 h; cytotoxicity (signal decrease), % at 8.35 µM; 14% of 5,600 active; AID 651742;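 active means mean signal decrease across replicates above about 35% based on untreated-well scatter, with enough replicates individually passing, limit read from the data; inconclusive means no rule stated though some were filed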;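 further: 0% = median of neutral control wells and 100% = median of positive control wells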
# NIH3T3 tox 2 = kills mouse NIH/3T3 fibroblasts; shares compounds with T cruzi growth-1; NIH/3T3 viability, CellTiter-Glo ATP luminescence, 90 h; inhibition, % at 24.9 µM; 56% of 5,600 active; AID 651744;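 active means mean loss of cell viability signal at or above a set limit, and enough replicates individually reaching it; inconclusive means meets only the mean limit or only the replicate share; inactive means meets neither condition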;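 further: 0% = median of neutral control wells and 100% = median of positive control wells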
# An asterisk follows results filed as active; ? = inconclusive; . = not tested or not shown. Most compounds without a hit are left out; they make up all but 6.8% or so of the library.
SMILES,Pf Dd2 inh,C diff HTS,T cruzi growth-1,T cruzi growth-2,T cruzi growth-3,3T3 cytotox,NIH3T3 tox 2
CO[C@@H]1CN(C)C(=O)c2cc(NS(=O)(=O)c3ccccc3C)ccc2OC[C@@H](C)N(C)C[C@H]1C,-53,.,10,.,.,.,.
COc1ccccc1CNC(=O)C[C@H]1C[C@H]2c3cc(NC(=O)Nc4ccc(C(F)(F)F)cc4)ccc3O[C@H]2[C@H](CO)O1,-61,7,134*,107*,52,-20,-19
C[C@@H]1CN([C@H](C)CO)S(=O)(=O)c2ccc(-c3ccccc3)cc2O[C@@H]1CN(C)S(=O)(=O)c1ccccc1F,-27,3,122*,100*,95,21,36*
C[C@H](CO)N1C[C@H](C)[C@@H](CN(C)S(=O)(=O)c2ccccc2)Oc2cc(-c3cccc(F)c3)ccc2S1(=O)=O,-28,-1,115*,101*,56,22,29*
C[C@@H]1CN([C@@H](C)CO)C(=O)c2cc(NC(=O)Cc3ccccc3)ccc2O[C@@H]1CN(C)Cc1ccc(-c2ccccc2)cc1,15,14,?,111*,59,12,95*
C[C@@H]1CN([C@H](C)CO)S(=O)(=O)c2ccc(Br)cc2O[C@H]1CN(C)C(=O)c1cnccn1,19,0,31,.,.,.,.
C[C@@H]1CCCCO[C@@H](CN(C)S(=O)(=O)c2ccccc2)[C@@H](C)CN([C@@H](C)CO)C(=O)c2cc(NC(=O)C3CCCCC3)ccc2O1,-76,-2,52,.,.,.,.
COc1ccc(CN(C)C[C@@H]2OCCCC[C@H](C)Oc3ccc(NC(=O)Nc4ccccc4)cc3C(=O)N([C@H](C)CO)C[C@@H]2C)cc1,-23,3,114*,88,109*,43*,107*
CO[C@@H]1CN(C)C(=O)c2ccc(NS(=O)(=O)c3cccc(F)c3)cc2OC[C@@H](C)N(Cc2cc(F)ccc2F)C[C@@H]1C,-14,.,.,.,.,.,.
CO[C@@H]1CN(C)C(=O)c2ccc(NC(=O)C3CCCC3)cc2OC[C@@H](C)N(Cc2nccs2)C[C@H]1C,-18,.,26,.,.,.,.
C[C@@H]1CN([C@@H](C)CO)C(=O)c2cc(NS(=O)(=O)c3ccc(F)cc3)ccc2O[C@@H](C)CCCCO[C@@H]1CN(C)C(=O)Nc1ccccc1,-59,3,27,.,.,.,.
C[C@@H]1CN([C@@H](C)CO)C(=O)c2cc(N(C)C)ccc2O[C@@H](C)CCCCO[C@H]1CN(C)S(=O)(=O)c1cccs1,-51,-4,40,.,.,.,.
O=C(Nc1ccc(F)cc1)N1CCCCN2[C@H](CO)[C@@H](c3ccc(-c4cccc(F)c4)cc3)[C@@H]2C1,-7,61,84,.,.,.,.
O=C(c1cnccn1)N1CC[C@H]2[C@H](CO)Nc3ccc(-c4ccccc4F)cc3[C@H]21,-3,-1,99*,96*,24,17,21
CNC[C@H]1OCCCC[C@H](C)Oc2ccc(NC(=O)Nc3ccc4c(c3)OCO4)cc2C(=O)N([C@H](C)CO)C[C@@H]1C,19,4,41,.,.,.,.
COCC(=O)Nc1ccc2c(c1)C(=O)N(C)C[C@H](OC)[C@@H](C)CN(Cc1ccccc1)[C@H](C)CO2,-17,.,-3,.,.,.,.
Cc1noc(C)c1NC(=O)N(C)C[C@@H]1Oc2c(NC(=O)C3CCCCC3)cccc2C(=O)N([C@H](C)CO)C[C@H]1C,13,-1,-5,.,.,.,.
COCC#Cc1ccc([C@@H]2[C@@H](CO)N3CCCCN(C(=O)COC)C[C@H]23)cc1,56,-13,102*,38,-5,16,-2
COCC(=O)N1CCCCN2[C@H](C1)[C@H](c1ccc(C#Cc3ccccc3)cc1)[C@@H]2CO,0,-6,43,.,.,.,.
C/C=C/c1ccc2c(c1)O[C@@H](CN(C)C(=O)c1ccc3c(c1)OCO3)[C@H](C)CN([C@H](C)CO)S2(=O)=O,-52,1,11,.,.,.,.
COc1ccc(-c2ccc3c(c2)[C@H]2[C@H](CCN2C(=O)C2CCOCC2)[C@@H](CO)N3C)cc1,-4,-5,12,.,.,.,.
OC[C@H]1[C@@H](c2ccc(C#CC3CC3)cc2)[C@H]2CN(CCC(F)(F)F)CCCCN21,-18,13,90,.,.,.,.
Cc1ccc(S(=O)(=O)N2C[C@H](O)COC[C@@H]3O[C@@H](CC(=O)NCc4ccc(Cl)c(Cl)c4)CC[C@H]32)cc1,-2,.,81,.,.,.,.
CO[C@H]1CN(C)C(=O)c2ccc(NC(=O)Nc3cc(Cl)cc(Cl)c3)cc2OC[C@@H](C)NC[C@H]1C,-24,-53,-27,.,.,.,.
C[C@H]1CN([C@@H](C)CO)S(=O)(=O)c2ccc(C#Cc3ccc(F)cc3)cc2O[C@@H]1CN(C)C(=O)NC1CCCCC1,-27,-6,80,.,.,.,.
SMILES,Pf Dd2 inh,C diff HTS,T cruzi growth-1,T cruzi growth-2,T cruzi growth-3,3T3 cytotox,NIH3T3 tox 2
COc1ccc2c3c([nH]c2c1)[C@@H](CO)N(C(=O)C1CCC1)CC31CN(Cc2nccs2)C1,-22,1,.,.,.,.,.
C[C@H]1CCCCO[C@@H](CN(C)Cc2ccc(C(F)(F)F)cc2)[C@@H](C)CN([C@@H](C)CO)C(=O)c2cc(NS(=O)(=O)c3cccs3)ccc2O1,-53,5,112*,90,58,18,105*
Cc1cccc(S(=O)(=O)N2CCCCN3[C@@H](CO)[C@H](c4ccc(-c5ccncc5)cc4)[C@@H]3C2)c1,-21,-8,98*,107*,65,29,46*
CCC(=O)N(C)C[C@H]1Oc2cc(-c3ccccc3C)ccc2S(=O)(=O)N([C@@H](C)CO)C[C@H]1C,8,1,22,.,.,.,.
CCS(=O)(=O)N1[C@H](CO)[C@@H](c2ccc(C#Cc3ccccc3F)cc2)[C@@H]1C#N,-63,-3,?,107*,109*,-1,5
C[C@H](CO)N1C[C@H](C)[C@@H](CN(C)C(=O)CCN2CCCCC2)Oc2ncc(C#Cc3ccccc3)cc2C1=O,-66,7,29,.,.,.,.
O=S(=O)(N[C@@H]1CC[C@H](CCn2cc(C3CC3)nn2)O[C@@H]1CO)c1ccc(Cl)cc1,-20,2,27,.,.,.,.
CCC(=O)N(C)C[C@@H]1Oc2cc(C#CC3CCCCC3)ccc2S(=O)(=O)N([C@@H](C)CO)C[C@H]1C,-65,-17,114*,98*,54,18,80*
Cc1ccc(S(=O)(=O)N(C)C[C@@H]2Oc3ccc(NS(=O)(=O)c4ccc(F)cc4)cc3C(=O)N([C@H](C)CO)C[C@@H]2C)cc1,-48,21,28,.,.,.,.

# Assay outcomes deposited in PubChem BioAssay by Broad Institute.
